JMJD2A Tudor: inhibitors of human JMJD2A Tudor domain; actives 4.4% (n = 390,000); AID 504339; Potency, µM (top dose mostly 114 µM), without a hit: at the highest dose activity change, negative = inhibition, actives largely listed as inhibitors; O75164; AlphaScreen JMJD2A-Tudor / H3K4me3 peptide binding; note: % is set by controls: 0 for no effect and ±100 for the full control effect; nearly all actives have a fitted effect of over 50% in size
Target sequence (O75164 whole entry, looked up, the tested form may be a part): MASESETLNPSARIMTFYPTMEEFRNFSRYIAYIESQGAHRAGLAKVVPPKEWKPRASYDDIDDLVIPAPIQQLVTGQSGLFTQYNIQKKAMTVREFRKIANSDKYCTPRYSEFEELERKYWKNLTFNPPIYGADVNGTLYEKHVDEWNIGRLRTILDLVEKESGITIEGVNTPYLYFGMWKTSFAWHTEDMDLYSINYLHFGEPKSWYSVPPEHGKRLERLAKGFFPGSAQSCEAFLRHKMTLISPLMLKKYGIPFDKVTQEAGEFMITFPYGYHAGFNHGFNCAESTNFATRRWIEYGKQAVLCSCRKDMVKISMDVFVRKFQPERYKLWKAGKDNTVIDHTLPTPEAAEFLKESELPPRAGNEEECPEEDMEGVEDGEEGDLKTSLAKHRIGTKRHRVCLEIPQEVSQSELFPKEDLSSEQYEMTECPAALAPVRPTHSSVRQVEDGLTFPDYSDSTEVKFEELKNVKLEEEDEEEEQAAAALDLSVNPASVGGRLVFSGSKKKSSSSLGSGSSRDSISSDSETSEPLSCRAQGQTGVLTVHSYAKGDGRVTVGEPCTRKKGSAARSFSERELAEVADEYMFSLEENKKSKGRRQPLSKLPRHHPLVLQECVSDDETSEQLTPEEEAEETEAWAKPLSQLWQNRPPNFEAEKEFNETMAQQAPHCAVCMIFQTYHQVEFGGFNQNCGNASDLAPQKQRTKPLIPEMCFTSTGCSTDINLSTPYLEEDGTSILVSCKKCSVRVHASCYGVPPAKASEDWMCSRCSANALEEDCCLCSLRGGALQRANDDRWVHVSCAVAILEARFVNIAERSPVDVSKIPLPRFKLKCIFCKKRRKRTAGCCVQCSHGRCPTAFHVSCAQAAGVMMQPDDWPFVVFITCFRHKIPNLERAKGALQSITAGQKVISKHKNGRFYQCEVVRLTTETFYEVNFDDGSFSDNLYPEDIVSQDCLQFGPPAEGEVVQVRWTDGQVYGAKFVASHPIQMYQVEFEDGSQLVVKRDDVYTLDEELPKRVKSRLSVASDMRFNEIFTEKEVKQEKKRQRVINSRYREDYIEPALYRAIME
HP1b chromo inh: inhibitors of HP1-beta chromodomain binding to methylated histone tails; P83916; AlphaScreen HP1-beta / biotin-H3K9me3 peptide binding; Potency, µM (highest dose often 114 µM), without a hit: top-dose activity change, negative = inhibition, usual class: inhibitors; actives 0.56% (n = 390,000); AID 540317; note: nearly all actives have a fitted effect of over 70% in size
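AlphaScreen: HP1-beta (50 nM) preformed 30 min with biotin-H3(1-18)K9me3 peptide (50 nM) in PBS pH 7.4, 0.01% Tween-20. Compound added for 30 min at RT, then streptavidin donor/nickel chelate acceptor beads (10 ug/mL) for 30 min.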
G9a inh: G9a (human) methyltransferase inhibition. Q96KQ7. G9a H3K9 monomethylation, AlphaScreen, 2 h. Potency, µM (doses to about 102 µM), for the others: top-dose activity, negative = inhibition, hits mostly inhibitors. actives 8.8% (n = 350,000). AID 504332; note: % is set by controls: 0 for no effect and ±100 for the full control effect; nearly all actives have a fitted effect of over 75% in size
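Methyltransferase reactions run at room temperature for 2 h (20 nM enzyme, 500 nM biotin-H3K9 peptide, 20 uM SAM) after a 15 min compound preincubation; product detected by AlphaScreen beads and anti-H3K9me1 antibody.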
12-LOX inh: ALOX12 (human) lipoxygenase inhibition; P18054; purified 12hLO, xylenol orange hydroperoxide absorbance; Potency, µM (doses to about 108 µM), for the others: at the top dose activity change, negative = inhibition, usual class: inhibitors; actives 1.1% (n = 580,000); AID 1671190; note: % is set by controls: 0 for no effect and ±100 for the full control effect
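Purified human 12hLO at 150 nM in 25 mM Hepes, 0.01% Triton X-100, pH 7.0, preincubated 15 min at room temperature with compound. Reaction started with 40 uM arachidonic acid, 30 min at room temperature. Hydroperoxide measured by Fe-xylenol orange, 573/405 nm absorbance ratio.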
BAZ2B block: inhibitors of human BAZ2B bromodomain; Q9UIF8; AID 504333; Potency, µM (doses to about 114 µM), inactives show at the top dose activity change, negative = inhibition, hits mostly inhibitors; actives 4.4% (n = 360,000); AlphaScreen BAZ2B-H3K14Ac peptide displacement; note: % is set by controls: 0 for no effect and ±100 for the full control effect; nearly all actives have a fitted effect of over 60% in size
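Complex of BAZ2B and biotin-H3K14Ac (50 nM apiece) forms over 30 min at RT, then faces library compounds up to 110 uM for another 30 min; AlphaScreen beads added, 20 min dark incubation, luminescence read.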
PLK1 PBD block: inhibitors of human PLK1 polo-box domain binding | P53350 | Plk1 PBD binding of FITC phosphopeptide, fluorescence polarization | Potency, µM, for the others: max response, negative = inhibition, usual class: inhibitors | actives 2.8% (n = 360,000); note: series mostly up to about 57 µM; % is set by controls: 0 for no effect and ±100 for the full control effect; nearly all actives have a fitted effect of over 65% in size
The depositor's hits bear a star; ? = inconclusive; nt = no result given; ! = not confirmed by another sample; [ ] = dose if it differs, or a comment. Most compounds without a hit are left out; they make up all but 9% or so of the library. Calls come from the whole dose curve; as a rule, active = well fitted curve in the direction sought with a large enough effect; inconclusive = small, poorly fitted or top-dose-only effect, or another doubt; inactive = no such curve, though single readings can be large; an effect the other way counts as inactive or inconclusive. Potency is the fitted concentration of half-maximal effect.

SMILES	JMJD2A Tudor	HP1b chromo inh	G9a inh	12-LOX inh	BAZ2B block	PLK1 PBD block
CCCCNc1c(-c2ccc(SC(C)CC)cc2)nc2cnccn12 (stereo not given)	56.2µM*	23.6%	nt	nt	nt	-24.1%
Cc1ccc(-c2ccc(/C=N/NC(=O)Cc3nnc(N)s3)o2)cc1Cl	-13.7%	35.6%	17.4%[12.7 µM]	-13.4%	-17.7%	0.8%
c1ccc(Nc2cccc(Nc3ccccc3)c2)cc1	31.6µM*	39.8µM*	15.8µM*	?	12.6µM*	1.4%
CCCCN1CCN(c2nc3c(c(=O)[nH]c(=O)n3C)n2CCCc2ccccc2)CC1	nt	nt	nt	11.8%	nt	nt
CN(C)c1ccc(CN(CC2CCCO2)C(=O)c2ccc(Br)cc2)cc1 (stereo not given)	50.1µM*	?	14.1µM*	0.0%	39.8µM*	nt
CCN(CC)c1ccc(NC(=O)c2c(C)noc2C)cc1	-26.5%	15.4%	28.2µM*	433.0%	?	-0.1%
CC(=O)Nc1cccc(NC(=O)c2cc(C)on2)c1	9.1%	23.9%	-14.7%[59 µM]	18.6%	-2.8%	-5.7%
CN(C)c1cc[n+](CC(=O)Nc2ccccc2C(F)(F)F)cc1	-5.5%	31.2%	-0.8%[0.501 µM]	?	3.5%	-1.7%
N#Cc1nc(COc2ccc(F)cc2)oc1NCCN1CCOCC1	-22.3%	25.7%	79.4µM*	-3.0%	?	2.9%
Cc1cccc(NC(=O)Cn2nc(C)c3nn(-c4ccc(Cl)cc4)c(C)c3c2=O)c1C	-13.6%	26.9%[57 µM]	1.8%[59 µM]	?	2.1%	nt
COc1cccc(N2CCN(C3C4CC5CC(C4)CC3C5)CC2)c1 (stereo not given)	-11.7%	17.4%	50.1µM*	?	?	-3.8%
O=C(N/N=C/c1ccoc1)c1ccccc1	-26.2%	2.0%	-44.0%	493.9%	56.2µM*	-8.2%
COc1ccc(Cn2nnnc2C(C(C)C)N2CCN(c3ccccc3OC)CC2)cc1 (stereo not given)	-19.4%	26.3%	-37.1%[12.7 µM]	?	-12.6%	-1.2%
CCOc1cc(C2/C(=C(\O)c3ccc(Cl)cc3)C(=O)C(=O)N2c2cc(C)on2)ccc1O (stereo not given)	nt	nt	nt	15.8µM*	nt	nt
CC(C)C(=O)N1CCC(n2nccc2NC(=O)CCc2ccccc2)CC1	25.1µM*	9.3%	2.1%	-6.1%	-2.3%[57.1 µM]	3.36µM*
CC(C)Sc1ccccc1C(=O)O	nt	nt	nt	-57.6%	nt	nt
COc1ccc(S(=O)(=O)NCCSCc2ccco2)cc1C	-27.9%	-4.5%	nt	-17.2%	nt	-8.0%
CC[n+]1ccc(C)c2cc(S(=O)C(F)(F)F)ccc21 (stereo not given)	-28.9%	-10.6%	?	nt	-5.3%	-4.6%
CC1(C)C(=O)Nc2ccccc2N1C(=O)COC(=O)c1cccc(O)c1	?	6.1%	nt	-6.6%	nt	-10.3%
O=[N+]([O-])c1cc(Br)cc(C=Nc2ccc3c(c2)OCO3)c1O	?	-13.0%	44.7µM*	35.5µM*	44.7µM*	-21.4%
CCOC(=O)c1cc(S(=O)(=O)N2CCN(c3ccccc3OC)CC2)[nH]n1	-22.7%	11.2%[57 µM]	28.2µM*	-23.6%	-9.6%	nt
CCC(=O)Nc1nnc(Sc2ccc(N(C)C)cc2)s1	-32.4%	9.3%	?	0.0%	-28.9%	-19.4%
Cc1cccc(N2C(=O)C(O)=C(C(=O)c3cccs3)C2c2ccc(F)cc2)n1 (stereo not given)	-20.0%	21.0%	?	-19.5%	?	-9.6%
CC(=O)c1ccc(NC(=O)c2cc3c([nH]c2=O)CC(c2ccccc2)CC3=O)cc1 (stereo not given)	-10.9%	16.6%	-36.6%[59 µM]	-10.6%	2.9%	nt
CCC(C(=O)NC1CCCCC1)n1c(SCc2cccc(F)c2)nc2ccncc21 (stereo not given)	-17.1%	55.9%	?	-22.6%	-9.1%	2.3%
COc1cnc(-c2ccccn2)nc1Oc1ccccc1	89.1µM*	44.7%	-3.7%	-0.2%	25.1µM*	-12.7%
Cc1ccccc1Cn1ccc(NC(=O)c2cc3nc(-c4ccco4)cc(C(F)(F)F)n3n2)n1	-1.0%	33.0%	8.1%	-3.7%	-0.9%	0.5%
CCCN(CCC)C(=O)Cn1c(=O)c2sccc2n2c(=S)sc(-c3ccccc3)c12	-12.9%	-6.3%	?	288.5%	-11.7%	-27.0%
O=C(/C=C/C(Cl)(Cl)Cl)Nc1ccc(Cl)cc1	-3.5%	47.5%	nt	?	nt	-3.5%

Assay outcomes deposited in PubChem by National Center for Advancing Translational Sciences (NCATS).
